# RORgamma inh: inhibitors of mouse ROR gamma transcriptional activity; P51450; 310,000 tested, 5.4% active; AID 2551; Potency, µM (titrated, usually from 53.6 µM), for inactives: top-dose activity change, negative = inhibition, hits mostly inhibitors; Drosophila S2 Gal4-RORgamma UAS-luciferase reporter, 20 h; note: potency is the fitted concentration of half-maximal effect; nearly all actives have a fitted effect of over 60% in size
#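 Luciferase reporter read in Schneider cells carrying Gal4-RORγ (mouse) and UAS-Photinus luciferase; cells given compound 1 h before 700 uM copper sulfate induction, then incubated 20 h at ambient temperature.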
# CtBP-E1A blk: CtBP/E1A binding inhibition. AlphaScreen GST-E1A/His-CtBP binding, 1536-well; stronger effect = lower value. activity change, % (test concentration not listed). 340,000 tested, 0.49% active; in the data active = activity change below about -65%; inconclusive = mostly about -30% to -63%
#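 GST-E1A and His-tagged CtBP (125 nM each as 5X stock) were preincubated with pin-transferred compound for 2 h at 37 °C in the dark, then glutathione donor and nickel acceptor beads were added for 1 h before AlphaScreen reading.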
# Six1-Eya2 blk: Six1/Eya2 interaction inhibition; Q15475+O00167; AlphaScreen GST-Six1/His-Eya2 binding, biochemical; stronger effect = lower value; activity change, % (no concentration beside the values); 360,000 tested, 0.56% active; in the data active = activity change below about -65%; inconclusive = mostly about -30% to -63%
# Target sequence (O00167 whole entry, looked up): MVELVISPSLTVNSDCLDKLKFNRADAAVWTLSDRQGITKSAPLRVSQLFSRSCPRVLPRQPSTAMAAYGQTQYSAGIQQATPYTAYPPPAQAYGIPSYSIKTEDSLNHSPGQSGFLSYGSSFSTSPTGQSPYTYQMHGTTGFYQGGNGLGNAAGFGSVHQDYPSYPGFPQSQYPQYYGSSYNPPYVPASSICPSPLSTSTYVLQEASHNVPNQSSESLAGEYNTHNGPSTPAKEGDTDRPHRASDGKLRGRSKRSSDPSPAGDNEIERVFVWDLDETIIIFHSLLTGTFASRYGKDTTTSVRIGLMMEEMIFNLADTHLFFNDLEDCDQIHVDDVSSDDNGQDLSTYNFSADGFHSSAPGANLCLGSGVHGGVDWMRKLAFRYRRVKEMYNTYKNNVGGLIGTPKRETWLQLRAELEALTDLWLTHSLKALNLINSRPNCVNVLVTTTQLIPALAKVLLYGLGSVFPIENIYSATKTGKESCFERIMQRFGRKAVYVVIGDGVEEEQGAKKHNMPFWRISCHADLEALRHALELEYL
# Target sequence (Q15475 whole entry, looked up): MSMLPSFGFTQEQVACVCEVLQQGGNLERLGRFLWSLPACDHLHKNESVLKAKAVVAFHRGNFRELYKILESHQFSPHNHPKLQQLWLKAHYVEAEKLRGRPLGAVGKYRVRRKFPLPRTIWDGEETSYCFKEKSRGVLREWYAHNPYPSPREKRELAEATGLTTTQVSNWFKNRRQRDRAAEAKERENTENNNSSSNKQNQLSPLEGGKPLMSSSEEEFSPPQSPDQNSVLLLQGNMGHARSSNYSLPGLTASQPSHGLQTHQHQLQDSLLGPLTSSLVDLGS
#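 Compounds are tested against tagged Six1 and Eya2 proteins bridged by glutathione donor and nickel acceptor beads; after a one-hour incubation at 37 °C without light, AlphaScreen emission is recorded.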
# PKM2 act: PKM2 (human) enzyme activation; P14618; purified PKM2, Kinase-Glo ATP luminescence, activation; response scale: 0% is enzyme alone, no compound; Potency, µM (top dose mostly 57.5 µM), for the others: top-dose activation, most hits filed as activators; 260,000 tested, 0.34% active; AID 1631; note: potency is the fitted concentration of half-maximal effect; nearly all actives have a fitted effect of over 55% in size
#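 Purified hPK-M2 (>95% pure) converted ADP (0.1 mM final) to ATP with 0.5 mM PEP in 50 mM imidazole pH7.2, KCl, MgCl2, Tween 20, BSA; 1 h at room temperature. ATP detected by Kinase-Glo luminescence.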
# VP16 counter: Gal4-VP16 reporter inhibition counter-screen; Drosophila S2 Gal4-VP16 UAS-luciferase, luminescence, 20 h; 310,000 tested, 3.5% active; Potency, µM (series often up to 53.6 µM), for inactives: at the highest dose activity, negative = inhibition, hits mostly inhibitors;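 note: Gal4-VP16 expression switched on by copper sulfate through the metallothionein promoter; potency is the fitted concentration of half-maximal effect; nearly all actives have a fitted effect of over 50% in size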
# Active calls of the source: *; u = inconclusive; x = not tested or not shown; [ ] = dose if it differs, or a comment. Only some compounds are listed: those with a hit (about 5.6% of all), similar ones and a draw of the others. Unless noted, calls come from the whole dose curve; as a rule, active = well fitted curve in the direction sought with a large enough effect; inconclusive = small, poorly fitted or top-dose-only effect, or another doubt; inactive = no such curve, though single readings can be large; an effect the other way counts as inactive or inconclusive. % is set by controls: 0 for no effect and ±100 for the full control effect.
SMILES,RORgamma inh,CtBP-E1A blk,Six1-Eya2 blk,PKM2 act,VP16 counter
CC(C)CNS(=O)(=O)c1ccc(CCC(=O)NCCc2ccccc2)cc1,34%,5,1,-4%[11.5 µM],-1%
CC(/C=N/NC(=O)CSc1nc(C)cc(C)n1)=C\c1ccccc1,u,-17,-9,-3%,2%
CCOc1ccc(NC(=O)CCCc2cc(-c3ccc(OCC)cc3)on2)cc1,0.13µM*,-1,2,-9%,1.3µM*
CC[C@H](C)[C@H](N)C(=O)N[C@H](C(=O)N[C@@H](CO)C(=O)N[C@@H](C)C(=O)N[C@H](C(=O)N[C@H](C(=O)NCC(=O)N[C@H](C(=O)N[C@@H](CC(C)C)C(=O)O)[C@@H](C)CC)C(C)C)C(C)C)[C@@H](C)CC,16%,x,x,x,-1%
Cc1ccc(S(=O)(=O)N2CCCC2CNC(=O)C(=O)Nc2ccc(F)cc2)cc1 (stereo not drawn),x,-14,-3,x,x
Oc1ccc(C=NNC(=S)Nc2cccnc2)nc1,x,-6,-97*,x,x
COc1cccc(C2CC(c3cccs3)=NN2C(=S)Nc2ccccc2)c1OC (stereo not drawn),8.9µM*,-18,-26,6%,2%
O=C(Oc1ccc2ccccc2c1)c1ccco1,4%,16,15,-2%,-9%
Cc1nc(-c2ccccc2)cc(=O)[nH]1,-2%,-2,3,-7%,1%
CC(C)(C)c1cc(C(=O)NN)n(Cc2ccc(F)cc2)n1,11µM*,x,2,22%,-11%
COc1ccc(NS(=O)(=O)c2ccc3ccccc3c2)c2ncccc12,0.71µM*,u,-26,x,1.1µM*
COc1ccc(CCNC(=O)c2cccnc2Cl)cc1OC,x,x,1,x,x
CCNC(=S)N1CCN(CCN2C(=O)c3cccc4cccc(c34)C2=O)CC1,13%,20,-3,-14%,-2%
CCCc1ccc2oc(C(=O)N3CCC(C(N)=O)(N4CCCCC4)CC3)c(C)c2c1,-3%,2,0,x,8%
COc1ccc(S(=O)(=O)N2c3ccccc3OCC2C(C)(C)C)cc1 (stereo not drawn),-10%,5,0,7%,16µM*
CCN(CC)c1nc(-c2ccccn2)nc(-c2ccccc2)c1C#N,1µM*,-1,5,-3%,5µM*
COc1cccc(NC(=O)CSc2nn3c(=O)c(C)nnc3s2)c1,-5%,-99*,-77*,15%,2%
COc1ccc(N2CCN(C(=O)COC(=O)c3cccc(S(=O)(=O)Nc4cccc(C)c4)c3)CC2)cc1,x,u,-28,x,x
COc1ccc(CCNC(=O)c2cc(-c3ccncc3)nc3ccc(S(=O)(=O)N4CCOCC4)cc23)cc1OC,-22%,-15,5,3%[0.46 µM],-1%
Cc1ccc(C(=O)N/N=C\c2ccc(-c3ccc(Cl)cc3)o2)cn1,2.5µM*,x,-5,2%,10µM*
CCOC(=O)N1N=C(c2ccccc2)CC1(O)C(F)(F)F (stereo not drawn),-15%,0,20,1%,2%
CC(C)C(NC(=O)C(NC(=O)C1OC2OC(C)(C)OC2C2OC(C)(C)OC12)C(C)C)C(=O)O (stereo not drawn),10%,-2,-3,-8%,2%
CCOCCCN1CC(=O)N2[C@@H](Cc3c([nH]c4ccccc34)C2(C)C)C1=O,20%,1,-11,x,-4%
FC(F)Oc1ccc(NC(=S)NCCc2ccccn2)cc1,4.5µM*,5,-1,7%,5µM*
Cc1onc(-c2ccccc2)c1C(=O)N=C(N)c1ccc(C(F)(F)F)cc1,-22%,-2,7,0%,0%
SMILES,RORgamma inh,CtBP-E1A blk,Six1-Eya2 blk,PKM2 act,VP16 counter
CCOc1ccc(S(=O)(=O)N2CCN(Cc3ccco3)CC2)cc1,1%,-4,-7,-3%,-5%
O=C(CSc1nnc(-c2ccc(O)cc2)o1)Nc1ccc2c(c1)OCCO2,27%,0,-1,-1%,-8%
Cc1ccc2[nH]c3c(=S)nc[nH]c3c2c1,13µM*,-12,-1,0%,u
Cn1cccc1/C=N/NC(=O)c1ccco1,2%,-9,2,-11%,27%
CCOc1ccc(NC(=O)CN(C)S(=O)(=O)c2ccc(-c3ccc(=O)[nH]n3)s2)cc1,11%,-4,-1,x,-1%
CCn1cc(CNc2nc3nonc3nc2N2CCCCC2)cn1,7.1µM*,-3,2,4%,u
COc1ccc(C)cc1NCc1cccc(OC)c1OC,18µM*,-23,u,5%,14%

# Bioassay records: PubChem, National Center for Advancing Translational Sciences (NCATS)
